Assay results reported in PubChem BioAssay (NCATS).
Records with an inconclusive call do not appear. Where a call stands in place of a potency, no number is given. Active and inactive are the calls of the source. Calls follow the shape of the dose curve; as a rule, active = well fitted curve in the direction sought with a large enough effect; inconclusive = small, poorly fitted or top-dose-only effect, or another doubt; inactive = no such curve, though single readings can be large; an effect the other way counts as inactive or inconclusive.

Assay: qHTS assay to identify small molecule inhibitors of chordoma cells - UCH-2 (AID 1259356)
Conditions: UCH-2 chordoma viability, CellTiter-Glo ATP luminescence, 48 h; series mostly up to 46.1 µM
With CCNC(=O)/C=C/c1cccc(Br)c1 the Potency was “inactive”. For CCOc1ccc(NC(C)=O)cc1, the Potency was “inactive”. In the case of OC1C(O)C(O)C(O)C(O)C1O (centres undefined), the Potency is reported as “inactive”. In the case of Clc1cccc(C(c2ccc3nc[nH]c3c2)n2ccnc2)c1 (centres undefined), the Potency is reported as “inactive”. For O=C1c2cccc3c2[C@H](CCC3)CN1[C@@H]1CN2CCC1CC2, the Potency was “inactive”. For Nc1nc(Cl)nc2c1ncn2[C@@H]1O[C@H](CO)[C@@H](O)[C@@H]1F, the Potency was “inactive”. For CC(=O)Nc1ncc([N+](=O)[O-])s1, the Potency was “inactive”. For CC(C)Nc1cccnc1N1CCN(C(=O)c2cc3cc(NS(C)(=O)=O)ccc3[nH]2)CC1, the Potency was “inactive”. With CN(C)CCOC(=O)C(c1ccccc1)C1(O)CCCC1 (centres undefined) the Potency was “inactive”.

Assay: P-glycoprotein substrates identified in KB-8-5-11 adenocarcinoma cell line, qHTS therapeutic library screen (AID 1346987); also: nearly all actives have a fitted effect of over 65% in size
Conditions: KB-8-5-11 (P-gp overexpressing) viability, CellTiter-Glo, 72 h; series mostly up to 44.5 µM
In short: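 Compounds are pinned in dose-response onto KB-8-5-11 cells (500 cells/well, colchicine-free medium) and left 72 h at 37 degree C. CellTiter-Glo luminescence then yields AC50 values.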
For C=C[C@H]1CN2CC[C@H]1C[C@@H]2[C@@H](O)c1ccnc2ccc(OC)cc12, the Potency was “inactive”. With O=C(O)CCNC(=O)c1ccccc1 the Potency was “inactive”. For CC(C)NCC(O)c1ccc2ccccc2c1 (centres undefined), the Potency was “inactive”. In the case of CC(=C(CCOC(=O)C(C)C)SSC(CCOC(=O)C(C)C)=C(C)N(C=O)Cc1cnc(C)nc1N)N(C=O)Cc1cnc(C)nc1N, the Potency is reported as “inactive”. For CC1(C)OC[C@@H]2O[C@@]3(C(=O)O)OC(C)(C)O[C@H]3[C@@H]2O1, the Potency was “inactive”. For CN1CCN(c2c(F)cc3c(=O)c(C(=O)O)cn4c3c2SCC4)CC1, the Potency was “inactive”. For Cc1cc(-c2ccccc2)nnc1NCCN1CCOCC1, the Potency was “inactive”. For COc1ccc(CCN(C)CCCN2CCc3cc(OC)c(OC)cc3CC2=O)cc1OC, the Potency was “inactive”. For C=C[C@@]1(C)CC(=O)[C@]2(O)[C@@]3(C)[C@@H](O)CCC(C)(C)[C@@H]3[C@H](O)[C@H](OC(C)=O)[C@@]2(C)O1, the Potency was “inactive”. For CCOc1ccccc1OCCN[C@H](C)Cc1ccc(OC)c(S(N)(=O)=O)c1, the Potency was “inactive”. With CCCCC(CC)CN1CN(CC(CC)CCCC)CC(C)(N)C1 (centres undefined) the Potency was “inactive”. For CC(=O)Nc1ccc(OC(=O)c2ccccc2OC(C)=O)cc1, the Potency was “inactive”. For OCc1ccccn1, the Potency was “inactive”. With COc1cc(O)c(C(=O)c2ccccc2)cc1S(=O)(=O)O the Potency was “inactive”. In the case of CCOc1ccc(NC(C)=O)cc1, the Potency is reported as “inactive”. In the case of CC(=O)Nc1ncc([N+](=O)[O-])s1, the Potency is reported as “inactive”. With CC(C)Nc1cccnc1N1CCN(C(=O)c2cc3cc(NS(C)(=O)=O)ccc3[nH]2)CC1 the Potency was “inactive”.

Assay: NS1 protein of Zika virus - qHTS assay to identify small molecule inhibitors in human HEK 293 cells (AID 1347053); also: nearly all actives have a fitted effect of over 55% in size; also: potency is read from the fitted curve at half-maximal effect
Conditions: HEK293 ZIKV MR766 infection, NS1 TR-FRET, 24 h; series mostly up to 46.1 µM
In short: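 Read-out is a two-antibody TR-FRET for ZIKV NS1, normalized between uninfected cells and infected cells. Compound added 1 h before MR766 infection at MOI 0.5; human HEK 293 cells incubated 24 h, 37 C.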
In the case of O=C(O)P(=O)(O)O, the Potency is reported as “inactive”. With CC(C)n1c(/C=C/[C@@H](O)C[C@@H](O)CC(=O)O)c(-c2ccc(F)cc2)c2ccccc21 the Potency was “inactive”. In the case of C=C[C@H]1CN2CC[C@H]1C[C@@H]2[C@@H](O)c1ccnc2ccc(OC)cc12, the Potency is reported as “inactive”. With O=C(O)CCNC(=O)c1ccccc1 the Potency was “inactive”. For CC(C)NCC(O)c1ccc2ccccc2c1 (centres undefined), the Potency was “inactive”. For CC(=C(CCOC(=O)C(C)C)SSC(CCOC(=O)C(C)C)=C(C)N(C=O)Cc1cnc(C)nc1N)N(C=O)Cc1cnc(C)nc1N, the Potency was “inactive”. In the case of CC1(C)OC[C@@H]2O[C@@]3(C(=O)O)OC(C)(C)O[C@H]3[C@@H]2O1, the Potency is reported as “inactive”. With CN1CCN(c2c(F)cc3c(=O)c(C(=O)O)cn4c3c2SCC4)CC1 the Potency was “inactive”. For Cc1cccc(C)c1NC(=O)CN1CCCCCC1, the Potency was “inactive”. In the case of CCN(CC)CCOC(=O)C(Cc1cccc2ccccc12)CC1CCCO1 (centres undefined), the Potency is reported as “inactive”. With Cc1cc(-c2ccccc2)nnc1NCCN1CCOCC1 the Potency was “inactive”. In the case of CCN1CCN(C(=O)N[C@@H](C(=O)N[C@@H]2C(=O)N3C(C(=O)O)=C(CSc4nnnn4C)CS[C@H]23)c2ccc(O)cc2)C(=O)C1=O, the Potency is reported as “inactive”. For O=C(CN1CCN(Cc2ccc3c(c2)OCO3)CC1)N1c2ccccc2Sc2ccccc21, the Potency was “inactive”. For O=S(c1cc(Cl)cc(Cl)c1O)c1cc(Cl)cc(Cl)c1O, the Potency was “inactive”. For Oc1ccc(Cl)cc1Cc1cc(Cl)ccc1O, the Potency was “inactive”. With CC[C@H](c1ccc(O)cc1)[C@@H](CC)c1ccc(O)cc1 the Potency was “inactive”. In the case of Cc1ccc(O)c([C@H](CCN(C(C)C)C(C)C)c2ccccc2)c1, the Potency is reported as “inactive”. With COc1ccc(CCN(C)CCCN2CCc3cc(OC)c(OC)cc3CC2=O)cc1OC the Potency was “inactive”. In the case of C=C[C@@]1(C)CC(=O)[C@]2(O)[C@@]3(C)[C@@H](O)CCC(C)(C)[C@@H]3[C@H](O)[C@H](OC(C)=O)[C@@]2(C)O1, the Potency is reported as “inactive”. In the case of CCOc1ccccc1OCCN[C@H](C)Cc1ccc(OC)c(S(N)(=O)=O)c1, the Potency is reported as “inactive”. For CCO[C@@H]1O[C@H](C(COCc2ccccc2)OCc2ccccc2)[C@H](OCc2ccccc2)[C@H]1O (some centres undefined), the Potency was “inactive”. With CCCCC(CC)CN1CN(CC(CC)CCCC)CC(C)(N)C1 (centres undefined) the Potency was “inactive”. With CC(=O)Nc1ccc(OC(=O)c2ccccc2OC(C)=O)cc1 the Potency was “inactive”. With OCc1ccccn1 the Potency was “inactive”. With COc1cc(O)c(C(=O)c2ccccc2)cc1S(=O)(=O)O the Potency was “inactive”. For CCNC(=O)/C=C/c1cccc(Br)c1, the Potency was “inactive”. For CCOc1ccc(NC(C)=O)cc1, the Potency was “inactive”. For OC1C(O)C(O)C(O)C(O)C1O (centres undefined), the Potency was “inactive”. For Clc1cccc(C(c2ccc3nc[nH]c3c2)n2ccnc2)c1 (centres undefined), the Potency was “inactive”. With Nc1nc(Cl)nc2c1ncn2[C@@H]1O[C@H](CO)[C@@H](O)[C@@H]1F the Potency was 4.47 µM (active). In the case of CC(=O)Nc1ncc([N+](=O)[O-])s1, the Potency is reported as “inactive”. For CC(C)Nc1cccnc1N1CCN(C(=O)c2cc3cc(NS(C)(=O)=O)ccc3[nH]2)CC1, the Potency was “inactive”. With CN(C)CCOC(=O)C(c1ccccc1)C1(O)CCCC1 (centres undefined) the Potency was “inactive”.
